Inhibition data for seven compounds are collected here from ChEMBL document CHEMBL1961873, “Compounds: GSK PKIS; Assays: Nanosyn kinase panel” (2012).

The target of assay [1] is Serine/threonine-protein kinase MARK2 (Homo sapiens) (UniProt Q7KZI7). The conditions noted are these: at 1 µM.
For assay [2], the target named is PAS domain-containing serine/threonine-protein kinase (Homo sapiens) (UniProt Q96RG2). The settings on record: at 0.1 µM.
For assay [3] the target is unchanged. The conditions noted are these: at 1 µM.
In assay [4] the target is Phosphorylase b kinase gamma catalytic chain, skeletal muscle/heart isoform (Homo sapiens) (UniProt Q16816). The settings on record: at 0.1 µM.
Chain of Phosphorylase b kinase gamma catalytic chain, skeletal muscle/heart isoform (Homo sapiens) (Q16816 whole entry, looked up, canonical isoform): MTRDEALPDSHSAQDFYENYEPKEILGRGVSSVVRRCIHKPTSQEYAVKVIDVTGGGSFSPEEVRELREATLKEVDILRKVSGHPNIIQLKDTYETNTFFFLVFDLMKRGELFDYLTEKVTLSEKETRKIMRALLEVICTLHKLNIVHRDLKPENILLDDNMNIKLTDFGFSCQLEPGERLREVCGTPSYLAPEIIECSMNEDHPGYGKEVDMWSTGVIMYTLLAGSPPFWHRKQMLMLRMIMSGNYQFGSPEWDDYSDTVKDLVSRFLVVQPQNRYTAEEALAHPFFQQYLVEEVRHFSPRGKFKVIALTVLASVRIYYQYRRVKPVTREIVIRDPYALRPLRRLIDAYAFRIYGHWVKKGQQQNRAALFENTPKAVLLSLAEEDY
The target is the same in assay [5]. The conditions noted are these: at 1 µM.
Assay [6] has as its target T1, Phosphorylase b kinase gamma catalytic chain, liver/testis isoform (Homo sapiens) (UniProt P15735).
T1 sequence (whole entry): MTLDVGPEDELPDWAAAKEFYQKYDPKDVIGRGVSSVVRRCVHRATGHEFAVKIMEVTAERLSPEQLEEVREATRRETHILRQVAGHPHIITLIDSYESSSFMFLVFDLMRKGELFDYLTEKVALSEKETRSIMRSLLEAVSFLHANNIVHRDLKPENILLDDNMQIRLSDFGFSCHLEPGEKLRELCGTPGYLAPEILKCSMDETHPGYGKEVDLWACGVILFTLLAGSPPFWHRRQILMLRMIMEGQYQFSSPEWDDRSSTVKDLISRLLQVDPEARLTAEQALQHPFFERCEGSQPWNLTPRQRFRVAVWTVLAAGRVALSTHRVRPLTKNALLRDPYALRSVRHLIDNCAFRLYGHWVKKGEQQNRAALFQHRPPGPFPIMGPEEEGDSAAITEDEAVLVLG
The settings on record: at 0.1 µM.

In assay [7] the target is T1, Phosphorylase b kinase gamma catalytic chain, liver/testis isoform (Homo sapiens). The settings on record: at 1 µM.
In assay [8] the target is Serine/threonine-protein kinase pim-1 (Homo sapiens) (UniProt P11309). The conditions noted are these: at 0.1 µM.
Chain of Serine/threonine-protein kinase pim-1 (Homo sapiens) (P11309 whole entry, looked up): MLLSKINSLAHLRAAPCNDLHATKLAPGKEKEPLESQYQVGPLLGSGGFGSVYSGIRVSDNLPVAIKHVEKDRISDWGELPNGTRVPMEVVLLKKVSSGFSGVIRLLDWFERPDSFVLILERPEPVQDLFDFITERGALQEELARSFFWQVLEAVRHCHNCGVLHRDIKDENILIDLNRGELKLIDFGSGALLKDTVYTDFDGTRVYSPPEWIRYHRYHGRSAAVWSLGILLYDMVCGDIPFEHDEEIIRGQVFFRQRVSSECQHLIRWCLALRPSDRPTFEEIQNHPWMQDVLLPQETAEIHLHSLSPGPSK
Assay [9] shares this target. The settings on record: at 1 µM.
For assay [10], the target named is Serine/threonine-protein kinase pim-2 (Homo sapiens) (UniProt Q9P1W9). The settings on record: at 0.1 µM.
Chain of Serine/threonine-protein kinase pim-2 (Homo sapiens) (Q9P1W9 whole entry, looked up): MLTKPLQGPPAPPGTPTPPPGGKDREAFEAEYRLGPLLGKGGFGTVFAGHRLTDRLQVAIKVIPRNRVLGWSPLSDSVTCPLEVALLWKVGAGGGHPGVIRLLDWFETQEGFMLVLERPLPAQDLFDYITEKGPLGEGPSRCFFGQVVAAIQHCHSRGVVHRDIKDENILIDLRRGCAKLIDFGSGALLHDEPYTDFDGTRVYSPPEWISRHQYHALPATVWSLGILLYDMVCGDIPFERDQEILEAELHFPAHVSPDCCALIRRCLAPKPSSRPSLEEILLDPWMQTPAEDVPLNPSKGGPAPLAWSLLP
The target is the same in assay [11]. The conditions noted are these: at 1 µM.
The target in assay [12] is Serine/threonine-protein kinase pim-3 (Homo sapiens) (UniProt Q86V86). The settings on record: at 0.1 µM.
The target is the same in assay [13]. The settings on record: at 1 µM.
Assay [14] concerns the target T2, MAP kinase-activated protein kinase 5 (Homo sapiens) (UniProt Q8IW41).
T2 sequence (whole entry): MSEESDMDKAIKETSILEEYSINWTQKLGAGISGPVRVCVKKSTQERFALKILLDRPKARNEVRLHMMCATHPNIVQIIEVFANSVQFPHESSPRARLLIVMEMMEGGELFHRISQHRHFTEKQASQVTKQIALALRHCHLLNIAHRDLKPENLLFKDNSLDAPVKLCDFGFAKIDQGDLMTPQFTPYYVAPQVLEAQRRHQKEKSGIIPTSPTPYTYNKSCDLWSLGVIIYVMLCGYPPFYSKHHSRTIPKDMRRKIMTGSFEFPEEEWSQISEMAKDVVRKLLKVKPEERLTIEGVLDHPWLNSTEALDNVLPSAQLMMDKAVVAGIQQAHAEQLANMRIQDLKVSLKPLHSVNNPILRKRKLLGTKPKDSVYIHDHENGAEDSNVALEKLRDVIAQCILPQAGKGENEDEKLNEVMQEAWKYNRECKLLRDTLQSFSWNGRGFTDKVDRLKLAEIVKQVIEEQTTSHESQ
The settings on record: at 0.1 µM.

The target of assay [15] is T2, MAP kinase-activated protein kinase 5 (Homo sapiens). The conditions noted are these: at 1 µM.
Assay [16] addresses Serine/threonine-protein kinase SIK1 (Homo sapiens) (UniProt P57059). The settings on record: at 0.1 µM.
For assay [17] the target is unchanged. The conditions noted are these: at 1 µM.
The target in assay [18] is Serine/threonine-protein kinase SIK2 (Homo sapiens) (UniProt Q9H0K1). The conditions noted are these: at 0.1 µM.
Chain of Serine/threonine-protein kinase SIK2 (Homo sapiens) (Q9H0K1 whole entry, looked up): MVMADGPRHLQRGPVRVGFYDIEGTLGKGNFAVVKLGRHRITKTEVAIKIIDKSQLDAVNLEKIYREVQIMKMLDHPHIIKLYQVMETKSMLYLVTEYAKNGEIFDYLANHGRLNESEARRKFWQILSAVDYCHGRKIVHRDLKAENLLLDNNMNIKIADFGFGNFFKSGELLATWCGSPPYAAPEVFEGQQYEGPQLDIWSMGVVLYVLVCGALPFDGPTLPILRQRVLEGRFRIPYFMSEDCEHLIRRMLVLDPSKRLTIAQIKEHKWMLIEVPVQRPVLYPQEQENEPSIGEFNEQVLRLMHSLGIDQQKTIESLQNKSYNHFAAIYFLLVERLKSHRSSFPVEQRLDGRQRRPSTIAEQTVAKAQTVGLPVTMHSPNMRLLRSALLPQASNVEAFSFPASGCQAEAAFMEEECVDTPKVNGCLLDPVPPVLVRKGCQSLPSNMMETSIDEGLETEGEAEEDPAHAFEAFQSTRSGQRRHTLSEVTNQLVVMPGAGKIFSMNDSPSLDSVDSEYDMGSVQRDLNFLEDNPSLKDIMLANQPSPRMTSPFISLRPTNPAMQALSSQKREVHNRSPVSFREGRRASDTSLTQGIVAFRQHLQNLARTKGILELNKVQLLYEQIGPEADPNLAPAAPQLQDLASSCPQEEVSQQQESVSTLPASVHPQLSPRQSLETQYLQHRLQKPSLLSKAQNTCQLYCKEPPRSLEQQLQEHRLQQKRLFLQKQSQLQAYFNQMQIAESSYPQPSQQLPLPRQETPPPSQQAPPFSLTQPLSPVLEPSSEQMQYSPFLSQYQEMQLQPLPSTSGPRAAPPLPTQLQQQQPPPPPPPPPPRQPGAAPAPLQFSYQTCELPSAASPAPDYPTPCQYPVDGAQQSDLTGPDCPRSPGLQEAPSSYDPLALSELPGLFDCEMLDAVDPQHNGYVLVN
For assay [19] the target is unchanged. The conditions noted are these: at 1 µM.
The target of assay [20] is T3, Serine/threonine-protein kinase TBK1 (Homo sapiens) (UniProt Q9UHD2).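 Note: values are the mean TBK1 inhibition, taken from the GSK PKIS screening data.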
T3 sequence (whole entry): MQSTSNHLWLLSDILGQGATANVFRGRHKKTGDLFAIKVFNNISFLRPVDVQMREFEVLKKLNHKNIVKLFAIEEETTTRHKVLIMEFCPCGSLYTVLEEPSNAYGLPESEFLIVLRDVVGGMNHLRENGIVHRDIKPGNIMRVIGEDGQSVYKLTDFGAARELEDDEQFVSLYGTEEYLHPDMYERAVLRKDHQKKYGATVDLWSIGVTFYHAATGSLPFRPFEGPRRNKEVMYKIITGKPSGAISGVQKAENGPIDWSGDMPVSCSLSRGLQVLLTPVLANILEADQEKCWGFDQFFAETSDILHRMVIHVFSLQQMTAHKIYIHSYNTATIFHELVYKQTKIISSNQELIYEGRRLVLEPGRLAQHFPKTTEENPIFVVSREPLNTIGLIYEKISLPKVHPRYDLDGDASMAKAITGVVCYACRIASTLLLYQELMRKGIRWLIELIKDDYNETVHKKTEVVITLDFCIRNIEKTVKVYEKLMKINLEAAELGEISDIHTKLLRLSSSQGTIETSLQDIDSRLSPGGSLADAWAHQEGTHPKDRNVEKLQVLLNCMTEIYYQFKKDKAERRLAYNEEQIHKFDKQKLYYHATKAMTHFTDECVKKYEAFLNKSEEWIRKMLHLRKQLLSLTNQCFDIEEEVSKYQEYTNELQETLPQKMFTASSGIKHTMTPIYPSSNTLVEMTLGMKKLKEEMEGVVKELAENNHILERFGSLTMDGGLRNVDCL
The conditions noted are these: at 0.1 µM.

Chain of PAS domain-containing serine/threonine-protein kinase (Homo sapiens) (Q96RG2 whole entry, the tested form may be a part): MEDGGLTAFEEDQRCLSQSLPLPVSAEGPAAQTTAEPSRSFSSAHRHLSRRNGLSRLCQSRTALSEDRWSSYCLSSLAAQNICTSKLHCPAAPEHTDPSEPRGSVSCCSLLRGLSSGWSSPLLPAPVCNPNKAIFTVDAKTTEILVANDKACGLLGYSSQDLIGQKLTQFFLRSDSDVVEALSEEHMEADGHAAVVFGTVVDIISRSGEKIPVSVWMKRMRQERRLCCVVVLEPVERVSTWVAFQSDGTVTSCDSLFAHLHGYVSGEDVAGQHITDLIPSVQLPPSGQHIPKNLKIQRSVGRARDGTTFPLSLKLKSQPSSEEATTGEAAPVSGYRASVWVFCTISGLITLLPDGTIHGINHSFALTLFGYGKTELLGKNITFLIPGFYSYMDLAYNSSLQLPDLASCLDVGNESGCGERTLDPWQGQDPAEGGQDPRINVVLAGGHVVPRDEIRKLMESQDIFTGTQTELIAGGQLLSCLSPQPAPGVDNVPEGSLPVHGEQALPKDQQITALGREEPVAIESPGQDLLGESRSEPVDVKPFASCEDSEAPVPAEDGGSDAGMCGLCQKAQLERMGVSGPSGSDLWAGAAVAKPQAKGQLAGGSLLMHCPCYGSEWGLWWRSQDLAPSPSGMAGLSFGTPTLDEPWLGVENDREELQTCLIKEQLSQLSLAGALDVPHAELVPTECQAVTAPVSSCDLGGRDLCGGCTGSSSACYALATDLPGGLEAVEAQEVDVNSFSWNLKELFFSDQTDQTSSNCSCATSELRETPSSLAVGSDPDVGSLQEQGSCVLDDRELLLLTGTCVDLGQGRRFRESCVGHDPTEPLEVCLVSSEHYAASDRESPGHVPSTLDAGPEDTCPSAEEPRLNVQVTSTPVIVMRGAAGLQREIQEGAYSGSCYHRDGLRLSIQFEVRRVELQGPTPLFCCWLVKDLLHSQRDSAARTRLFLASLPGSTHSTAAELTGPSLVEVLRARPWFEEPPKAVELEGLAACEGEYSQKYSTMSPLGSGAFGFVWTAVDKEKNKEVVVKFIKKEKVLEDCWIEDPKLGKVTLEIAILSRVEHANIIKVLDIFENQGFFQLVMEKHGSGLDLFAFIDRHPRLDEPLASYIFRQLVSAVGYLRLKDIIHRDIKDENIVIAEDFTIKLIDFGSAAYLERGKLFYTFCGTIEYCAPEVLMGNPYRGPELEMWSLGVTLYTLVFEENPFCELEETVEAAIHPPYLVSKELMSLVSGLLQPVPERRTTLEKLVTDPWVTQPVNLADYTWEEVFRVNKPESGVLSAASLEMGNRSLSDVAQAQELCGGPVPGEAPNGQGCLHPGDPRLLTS
Chain of Serine/threonine-protein kinase SIK1 (Homo sapiens) (P57059 whole entry): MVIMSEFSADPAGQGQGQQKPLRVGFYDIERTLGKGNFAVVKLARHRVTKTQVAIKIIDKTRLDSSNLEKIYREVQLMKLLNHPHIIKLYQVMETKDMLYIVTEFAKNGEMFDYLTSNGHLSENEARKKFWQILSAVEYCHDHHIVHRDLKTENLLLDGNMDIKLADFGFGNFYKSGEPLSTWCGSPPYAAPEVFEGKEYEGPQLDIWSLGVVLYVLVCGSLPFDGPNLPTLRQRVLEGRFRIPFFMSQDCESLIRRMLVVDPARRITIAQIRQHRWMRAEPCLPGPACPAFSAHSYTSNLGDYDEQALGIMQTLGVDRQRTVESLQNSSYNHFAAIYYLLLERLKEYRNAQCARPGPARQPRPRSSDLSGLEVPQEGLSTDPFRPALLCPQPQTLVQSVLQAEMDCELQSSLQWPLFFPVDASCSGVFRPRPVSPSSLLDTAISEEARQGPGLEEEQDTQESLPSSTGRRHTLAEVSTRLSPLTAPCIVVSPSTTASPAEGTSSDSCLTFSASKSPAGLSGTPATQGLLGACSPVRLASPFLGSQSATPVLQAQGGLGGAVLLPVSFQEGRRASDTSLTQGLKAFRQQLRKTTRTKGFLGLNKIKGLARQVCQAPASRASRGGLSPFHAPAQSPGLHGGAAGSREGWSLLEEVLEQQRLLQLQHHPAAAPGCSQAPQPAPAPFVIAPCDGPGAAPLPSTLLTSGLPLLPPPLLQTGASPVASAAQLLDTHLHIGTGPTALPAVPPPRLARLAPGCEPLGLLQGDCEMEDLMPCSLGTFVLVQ

`Cc1cc(O)cc(C)c1/C=C/c1cncc(C(=O)OC(C)(C)C)c1`: the inhibition (usually the change of the read-out against control, counted positive when it falls) in assay [1] was 1.18%; in assay [2], -0.08%; in [3], 0.02%; in assay [4], 3.95%; in [5], -7.1%; in assay [6] it was 3.11%. The inhibition in [7] is 1.25%; in [8], 0.18%; in assay [9] it was 0.23%; in assay [10], 0.32%; in [11] it was 1.55%; in [12], -1.42%. For the same compound, the inhibition in assay [13] came out at 2.22%; in [14], 0.68%; in [15], 1.6%; in [16], 18.8%; in [17], 71.9%; in [18], 10.5%. The figures for the inhibition in assay [19] and in [20] were 12.3% and 2.04%, respectively.
In the case of `CCN1CCC(C(=O)Nc2n[nH]c3nnc(-c4cccc(F)c4F)cc23)CC1`, the inhibition in assay [1] is 1.95%; in assay [2] it was 1.35%; in [3], 0.26%; in assay [4], 1.99%; in [5], 4.68%; in assay [6] it was -0.86%. The inhibition is -1.05% in assay [7]; -0.82% in assay [8]; 0.91% in [9]; 0.04% in assay [10]; 0.25% in [11]; -0.6% in assay [12]. Also, the inhibition in assay [13] is 2.08%; in assay [14], 0.03%; in assay [15], -0.34%; in assay [16], -3.64%; in assay [17] it was 0.15%; in [18], -2.38%. In addition, the inhibition in [19] is -0.5%; in [20], 0.48%.
With `N#Cc1cccc(Nc2ncc(-c3ccccc3)o2)c1`, the inhibition in [1] is -0.47%; in assay [2] it was 0.37%; in assay [3], 2.05%; in assay [4], 2.95%; in assay [5] it was 12.9%; in [6], 1.85%. In addition, the inhibition came out at 6.04% in [7]; 0.15% in [8]; 0.29% in assay [9]; 0.1% in assay [10]; 0.47% in assay [11]; 0.1% in [12]. Moreover, the inhibition in assay [13] turned out to be 2.79%; in [14], 1.22%; in assay [15], 2.58%; in [16], 1.14%; in assay [17], 4%; in [18] it was 1.76%. Further, the inhibition came out at 4.74% in assay [19] and 1.05% in assay [20].
Regarding `COc1cc2c(cc1Nc1nc(Nc3cccc(F)c3C(N)=O)c3cc[nH]c3n1)N(C(=O)CN1CCN(C(C)C)CC1)CC2`, the inhibition in [1] was 3.63%; in [2], -0.77%; in assay [3], -0.72%; in assay [4], 0.29%; in assay [5], 9.54%; in assay [6] it was 3.29%. For the same compound, the inhibition is 5.63% in [7]; 1.43% in assay [8]; 0.21% in assay [9]; -0.02% in assay [10]; 0.2% in assay [11]; 0.01% in assay [12]. Besides, the inhibition in assay [13] was 1.84%; in assay [14], 0.57%; in assay [15], 1.03%; in [16], 5.86%; in assay [17], 8.52%; in assay [18], 3.09%. Besides, the inhibition in [19] came out at 0.18%; in [20], 2.33%.
Consider `Cc1ccc(-c2cc3c(NC(=O)C4CC4)ncnc3o2)cc1`, for which the inhibition turned out to be 3.45% in assay [1]; 0.53% in [2]; 0.26% in [3]; 3.62% in assay [4]; 9.89% in [5]; 4.46% in assay [6]. Also, the inhibition was 1.83% in assay [7]; 0.73% in assay [8]; 1.91% in assay [9]; 0.35% in assay [10]; 1.12% in [11]; -0.12% in [12]. The inhibition is 4.13% in assay [13]; 0.83% in [14]; 0.27% in assay [15]; 6.5% in assay [16]; 7.93% in assay [17]; -1.22% in [18]. For the same compound, the values for the inhibition in assay [19] and in assay [20] were 3.33% and 3.64%, respectively.
In the case of `Cc1cc(O)cc(C)c1/C=C/c1cncc(C(N)=O)c1`, the inhibition in [1] is 1.96%; in assay [2], 0.45%; in assay [3] it was -0.18%; in assay [4] it was 3.36%; in assay [5], 2.58%; in assay [6], 2.43%. Besides, the inhibition in [7] is 0.42%; in [8], 0.11%; in assay [9], 0.65%; in assay [10] it was 0.8%; in [11], 0.5%; in assay [12] it was -0.22%. Moreover, the inhibition in assay [13] is -1.42%; in assay [14] it was 0.25%; in assay [15], -0.19%; in assay [16], 48.9%; in [17] it was 89%; in assay [18] it was 6.79%. Further, the results for the inhibition in assay [19] and in assay [20] were 37.5% and 2.21%, respectively.
For the compound `CS(=O)(=O)Nc1ccc(-c2cc(-c3ccccc3)cc(C(N)=O)c2N)cc1`, the inhibition was 4.64% in [1]; -0.01% in assay [2]; -0.36% in assay [3]; 1.44% in assay [4]; 4.26% in [5]; 1.4% in [6]. For the same compound, the inhibition in assay [7] was 0.02%; in assay [8], 0.69%; in assay [9] it was 1.67%; in assay [10], -0.48%; in [11], 0.82%; in assay [12], 0.62%. The inhibition was 1.22% in assay [13]; 0.73% in [14]; 3.19% in [15]; 1.69% in [16]; 7.99% in assay [17]; -1.02% in assay [18]. Also, the inhibition in assay [19] worked out at 3.58%; in assay [20], 1.82%.
